# Source: PubChem BioAssay (NCATS)
# Several values for one entry are separate records, joined by “and”; a condition that tells them apart may be missing. Equal values may be shown once. Inconclusive results are not listed. Some compounds were tested as several samples or in several runs, with calls that do not always agree. Activity calls are given as the source filed them. Unless noted, the call rests on the fitted dose curve; in most records, active means well fitted curve in the direction sought with a large enough effect; inconclusive means small, poorly fitted or top-dose-only effect, or another doubt; inactive means no such curve, though single readings can be large; an effect the other way counts as inactive or inconclusive.
# Experiments:
# [1] = NCATS anti-infectives library activity on the primary C. elegans qHTS viability assay (AID 1745855; calls by dose curve; further: potency means the concentration at half of the fitted maximal effect); conditions: C. elegans worm area imaging, day 7; series mostly up to 41.8 µM
# How it was run: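 Viability is taken from GFP fluorescence of PE254-GFP-FLuc C. elegans imaged by laser cytometry over 7 days. Ten L1 worms per well grow at 21 °C on TOP10 E. coli capsules with titrated compound; levamisole marks toxicity.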
# [2] = target: Phospholipid hydroperoxide glutathione peroxidase GPX4 (Homo sapiens) (UniProt P36969); assay: Primary qHTS Assay for Inhibitors of Recombinant Selenoprotein Glutathione Peroxidase 4 (GPX4) (AID 1845192); conditions: recombinant GPX4, GR-coupled NADPH fluorescence, 15 min; series mostly up to 50 µM; further: nearly all actives have a fitted effect of over 65% in size; further: potency means the concentration at half of the fitted maximal effect; on activity change, negative = inhibition: on the % scale 0 is the no-effect control and ±100 the full control effect
# How it was run: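 NADPH consumption, followed by fluorescence at 340/450 nm between 0 and 15 min, reports GPX4 activity via coupled glutathione reductase (100 nM). Enzyme 200 nM was pre-exposed to compound 30 min; 0.5 mM cumene hydroperoxide and 1 mM GSH served as substrates.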
# [3] = Quantitative High-Throughput drug screen in 47 multiple myeloma cell lines against the NCATS MIPE library collection: FR4_PLB cell viability assay (AID 1918924; further: nearly all actives have a fitted effect of over 35% in size; further: potency means the concentration at half of the fitted maximal effect); conditions: FR4_PLB myeloma cells viability, CellTiter-Glo ATP, 48 h; series mostly up to 45.8 µM
# How it was run: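 Primary qHTS used for cherry-picking: cells at 500/well, library compounds for 48 h (37C, 5% CO2), luminescent ATP assay.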
# [4] = Quantitative High-Throughput drug screen in 47 multiple myeloma cell lines against the NCATS MIPE library collection: Delta47_JCRB cell viability assay (AID 1918925; further: nearly all actives have a fitted effect of over 45% in size; further: potency means the concentration at half of the fitted maximal effect); conditions: Delta47 myeloma viability, CellTiter-Glo ATP, 48 h; series mostly up to 45.8 µM
# How it was run: (§1)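 Myeloma cells (500 per well) were exposed to MIPE 4.0 compounds by pin transfer and incubated 48 hours at 37C, 5% CO2. Viability was read as ATP by CellTiter-Glo luminescence, normalised to DMSO (100%) and media-only (0%) wells.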
# [5] = Quantitative High-Throughput drug screen in 47 multiple myeloma cell lines against the NCATS MIPE library collection: EJM_DSMZ cell viability assay (AID 1918926; further: nearly all actives have a fitted effect of over 30% in size; further: potency means the concentration at half of the fitted maximal effect); conditions: EJM myeloma cell viability, CellTiter-Glo ATP, 48 h; series mostly up to 45.8 µM
# How it was run: as §1
# [6] = target: Guanidinoacetate N-methyltransferase (Homo sapiens) (UniProt Q14353); assay: Confirmatory Screen for Target Class Profiling of Small Molecule Inhibitors of Methyltransferases (AID 1745852; calls by dose curve; further: potency means the concentration at half of the fitted maximal effect; on activity change, negative = inhibition: on the % scale 0 is the no-effect control and ±100 the full control effect); conditions: MTase-Glo luminescence, SAH detection, recombinant enzyme; activity change, negative = inhibition: at 57.3 µM (top of the series) unless noted
# [7] = target: Nicotinamide N-methyltransferase (Homo sapiens) (UniProt P40261); assay: as above; conditions: MTase-Glo luminescence, SAH detection, recombinant enzyme; measured here: NNMT max response; stronger effect = lower value
# [8] = target: Phenylethanolamine N-methyltransferase (Homo sapiens) (UniProt P11086); assay: as above; conditions: MTase-Glo luminescence, SAH detection, recombinant enzyme; measured here: PNMT max response; stronger effect = lower value
# [9] = target: Metallo-beta-lactamase type 2 (Klebsiella pneumoniae) (UniProt C7C422); assay: qHTS to identify inhibitors of the New Delhi Metallo-beta-lactamase (NDM): assay validation screen against the NCATS LOPAC Collection (AID 1794843); conditions: NDM-1 enzyme, nitrocefin hydrolysis, absorbance 485 nm; series mostly up to 38.4 µM;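 further: nitrocefin turnover by NDM-1 measured as 485 nm absorbance at plateau; on the % scale 0 is the no-effect control and ±100 the full control effect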
# How it was run: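 Enzyme 2 nM final, 50 mM HEPES pH 7.0, 1 uM ZnSO4, 0.01% Tween20; cpds in DMSO, preincub w/ enzyme; + nitrocefin (50 uM stock); A485 at plateau; no-enzyme column as blank.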
# [10] = target: Glutathione peroxidase 1 (Homo sapiens) (UniProt P07203); assay: Primary qHTS Assay for Inhibitors of Recombinant Selenoprotein Glutathione Peroxidase 1 (GPX1) (AID 1845191); conditions: recombinant GPX1, GR-coupled NADPH fluorescence, 15 min; series mostly up to 48.8 µM; further: nearly all actives have a fitted effect of over 65% in size; further: potency means the concentration at half of the fitted maximal effect
# How it was run: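 10 nM GPX1 + cpd, 30 min RT; start w/ 1 mM GSH, 0.5 mM cumene hydroperoxide, 0.5 mM NADPH, 100 nM GR, 0.01% BSA; buffer 50 mM Tris-HCl pH 7.5, 2 mM EDTA, 150 mM NaCl; Fl 340/450, 0 & 15 min.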
# [11] = NCATS anti-infectives library activity on HEK293 viability as a counter-qHTS vs the C. elegans viability qHTS (AID 1745854); conditions: HEK293 viability counter-screen; series mostly up to 41.8 µM;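 further: HEK293 cells exposed to compounds for 24 hr before the viability read; on the % scale 0 is the no-effect control and ±100 the full control effect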
# How it was run: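 Cytotoxicity in human HEK293 cells is measured by ATP-dependent CellTiter-Glo luminescence following a 24 hr incubation with titrated library compounds at 37C. Top final concentration is 41.7 uM.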
# [12] = target: Luciferin 4-monooxygenase (Photinus pyralis) (UniProt P08659); assay: Primary firefly luciferase (FLuc) qHTS assay for identification of artifact compounds. (AID 1845220); conditions: purified firefly luciferase, luminescence, 5 min; series mostly up to 54.1 µM; further: nearly all actives have a fitted effect of over 60% in size;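 on activity change, negative = inhibition: plate controls were DMSO vehicle for no effect and no enzyme for full effect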
# How it was run: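 Compounds sat 15 min at room temperature with 10 uM luciferin and 10 uM ATP (pH 7.6 Tris acetate). Firefly luciferase (10 nM final) was then added, and luminescence was read 5 min later. Data normalized to no-enzyme and DMSO controls were Hill-fitted.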
# [13] = Primary fluorescence-based thiol-reactive (MSTI) qHTS assay for identification of artifact compounds. (AID 1845221); conditions: MSTI thiol-reactivity probe, 1 h; series mostly up to 53.8 µM;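 further: thiol-reactive compounds lower the probe fluorescence signal; nearly all actives have a fitted effect of over 65% in size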
# How it was run: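 qHTS titration of compound; 4 uM MSTI, PBS pH 7.4, 2% DMSO; 1 h RT, dark; fluorescence 525/598 nm; normalized to Acetyl-MSTI and MSTI; 4-parameter Hill fit.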
# [14] = test system: Nanoluciferase (engineered Oplophorus gracilirostris luciferase); assay: Primary Nanoluciferase (NLuc) qHTS assay for identification of artifact compounds. (AID 1845222); conditions: NLuc-conditioned medium, Nano-Glo luminescence, 5 min; series mostly up to 54.1 µM;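 further: 0% = DMSO and -100% = no enzyme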
# How it was run: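 Luminescence from secreted NLuc (filtered, 1:55-diluted S16 cell medium) read 5 min after Nano-Glo substrate; compounds preincubated 15 min, RT. Hill fits of inhibition normalized to DMSO and no-enzyme.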
# [15] = Primary redox qHTS assay for identification of artifact compounds. (AID 1845223); conditions: Amplex Red/HRP redox cycling with DTT, fluorescence; series mostly up to 53.8 µM
# How it was run: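 Amplex Red (25 uM) and HRP (250 mU/mL) in HBSS, with compounds for 15 min, then 250 uM DTT for 30 min, room temperature, dark. Fluorescence 525/598 nm read; normalized to DMSO and 10 uM DA3003; Hill fit.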
# Glutathione peroxidase 1 (Homo sapiens), sequence (P07203 whole entry, looked up): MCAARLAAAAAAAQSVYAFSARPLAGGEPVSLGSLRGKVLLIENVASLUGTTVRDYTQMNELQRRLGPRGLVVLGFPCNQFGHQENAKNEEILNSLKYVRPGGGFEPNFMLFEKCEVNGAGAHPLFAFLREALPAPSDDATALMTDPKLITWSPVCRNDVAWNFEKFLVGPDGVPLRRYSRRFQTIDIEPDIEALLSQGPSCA
# Phospholipid hydroperoxide glutathione peroxidase GPX4 (Homo sapiens), sequence (P36969 whole entry, looked up): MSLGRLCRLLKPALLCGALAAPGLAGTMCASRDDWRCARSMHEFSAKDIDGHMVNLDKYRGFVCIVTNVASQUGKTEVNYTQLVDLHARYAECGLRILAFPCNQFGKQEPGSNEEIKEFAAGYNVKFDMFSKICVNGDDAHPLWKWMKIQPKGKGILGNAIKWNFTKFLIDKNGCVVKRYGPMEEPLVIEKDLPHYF
# Phenylethanolamine N-methyltransferase (Homo sapiens), sequence (P11086 whole entry, looked up): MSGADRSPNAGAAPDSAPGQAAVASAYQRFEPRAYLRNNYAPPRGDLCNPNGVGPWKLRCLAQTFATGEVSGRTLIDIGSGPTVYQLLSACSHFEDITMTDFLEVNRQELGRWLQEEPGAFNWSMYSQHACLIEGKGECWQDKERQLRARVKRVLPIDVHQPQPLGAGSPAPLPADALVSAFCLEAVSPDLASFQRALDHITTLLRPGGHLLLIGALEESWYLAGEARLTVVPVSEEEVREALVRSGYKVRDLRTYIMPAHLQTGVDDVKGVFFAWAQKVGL
# Nicotinamide N-methyltransferase (Homo sapiens), sequence (P40261 whole entry, looked up): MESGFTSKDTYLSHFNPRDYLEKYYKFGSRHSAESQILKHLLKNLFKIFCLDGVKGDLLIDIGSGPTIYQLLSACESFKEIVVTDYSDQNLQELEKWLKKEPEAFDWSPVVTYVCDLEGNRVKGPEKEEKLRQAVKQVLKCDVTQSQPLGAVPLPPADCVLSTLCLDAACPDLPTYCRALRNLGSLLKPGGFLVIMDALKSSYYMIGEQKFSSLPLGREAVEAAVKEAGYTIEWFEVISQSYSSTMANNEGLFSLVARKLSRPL
# Metallo-beta-lactamase type 2 (Klebsiella pneumoniae), sequence (C7C422 whole entry, looked up): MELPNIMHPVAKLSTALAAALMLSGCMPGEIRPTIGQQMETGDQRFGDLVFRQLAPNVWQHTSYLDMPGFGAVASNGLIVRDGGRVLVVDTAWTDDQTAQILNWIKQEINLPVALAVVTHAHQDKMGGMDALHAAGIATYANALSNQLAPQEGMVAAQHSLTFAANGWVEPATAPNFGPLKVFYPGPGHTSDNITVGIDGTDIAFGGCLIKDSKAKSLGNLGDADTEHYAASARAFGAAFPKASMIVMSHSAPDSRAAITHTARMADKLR
smiles,measurement,setting,value
CC(C)=CC[C@@H](O)C1=CC(=O)c2c(O)ccc(O)c2C1=O,Potency,[1],16.3 µM (active)
same,Potency,[2],16.1 µM (active)
same,Potency,[3],0.662 µM (active)
same,Potency,[4],8.33 µM (active)
same,Potency,[5],0.418 µM (active)
CCc1ccc(C=C2SC(=S)NC2=O)cc1,"activity change, negative = inhibition",[6],-3.11%
same,activity,[7],-15.7%
same,activity,[8],-1.21%
same,Potency,[3],inactive
same,Potency,[4],inactive
same,Potency,[5],inactive
CC1(C)CCC2=C(O1)c1ccccc1C(=O)C2=O,Potency,[6],9.68 µM (active)
same,activity,[7],-22.7%
same,activity,[8],-16.1%
same,Potency,[9],inactive
same,Potency,[10],16.3 µM (active) and inactive
same,Potency,[2],inactive
same,Potency,[3],20.9 µM (active)
same,Potency,[4],16.6 µM (active)
same,Potency,[5],20.9 µM (active)
O=C(O)c1ccc(-c2c[nH]c3ncc(-c4ccccc4)cc23)cc1C1CCCC1,outcome,[11],inactive
same,Potency,[10],inactive
same,Potency,[5],inactive
COc1ccc2c(Oc3ccc(NC(=O)c4c(C)n(CC(C)(C)O)n(-c5ccccc5)c4=O)cc3F)ccnc2c1,"activity change, negative = inhibition",[6],-3.46%
same,activity,[7],-7.85%
same,activity,[8],-1.86%
same,Potency,[10],inactive
same,Potency,[2],inactive
same,Potency,[12],inactive
same,Potency,[13],inactive
same,Potency,[14],inactive
same,outcome,[15],inactive
same,Potency,[3],26.4 µM (active)
same,Potency,[4],23.5 µM (active)
CCS(=O)(=O)N1CC(CC#N)(n2cc(-c3ncnc4[nH]ccc34)cn2)C1,outcome,[11],inactive
same,Potency,[2],16.1 µM (active)
same,Potency,[12],inactive
same,Potency,[13],inactive
same,Potency,[14],inactive
same,outcome,[15],inactive
same,Potency,[3],16.6 µM (active)
CC1(C)CCC(CN2CCN(c3ccc(C(=O)NS(=O)(=O)c4ccc(NCC5CCOCC5)c([N+](=O)[O-])c4)c(Oc4cnc5[nH]ccc5c4)c3)CC2)=C(c2ccc(Cl)cc2)C1,"activity change, negative = inhibition",[6],1.26% [at 29.8 µM]
same,activity,[7],-11.4%
same,activity,[8],-21.8%
same,Potency,[10],inactive and 6.4 µM (active)
same,Potency,[2],inactive and 3.16 µM (active)
same,Potency,[12],inactive
same,Potency,[13],inactive
same,Potency,[14],inactive
same,outcome,[15],inactive
same,Potency,[3],20.9 µM (active)
same,Potency,[5],20.9 µM (active)
